Out of some 5,500 compounds screened, about 2,000 (36%) were called active. Another 18% or so got no clear call; they are omitted. The list shows a part of the results. Unmarked numbers belong to inactive results. Cut-off read from the data, not from the text of the source: active = normalized growth mostly below about 0.91 (no sharp cut-off); inconclusive = no clear call, values can overlap the other calls; inactive = mostly above about 0.92.
Test: chemical genetic growth profiling, strain panel (AID 1159580);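 note: tested at 20 µM; growth read once vehicle control cultures reached saturation at 30 °C; 1 = growth at the plate median or of vehicle wells; lower values mean less growth of the strain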
Conditions: S. cerevisiae deletion strains, growth OD
[1] = locus YDL101C, strain DUN1, stronger effect = lower value
[2] = locus YHR030C, strain SLT2, stronger effect = lower value

Question: Which normalized growth (locus YAL013W, strain DEP1, stronger effect = lower value) does the source give for `S=C(NCCCn1ccnc1)Nc1cc(Cl)ccc1Cl` here?
Answer: 1.02

Question: And the normalized growth (locus YBR229C, strain ROT2, stronger effect = lower value)?
Answer: 0.987

Question: What about the normalized growth (locus YCL061C, strain MRC1, stronger effect = lower value) of the same compound?
Answer: 0.979

Question: What about the normalized growth [1] of the same compound?
Answer: 0.963

Question: And the normalized growth (locus YDL134C, strain PPH21, stronger effect = lower value)?
Answer: 0.868 (active)

Question: What about the normalized growth (locus YDR150W, strain NUM1, stronger effect = lower value) of the same compound?
Answer: 1.01

Question: What about the normalized growth (locus YEL061C, strain CIN8, stronger effect = lower value) of the same compound?
Answer: 1.02

Question: And the normalized growth (locus YGR078C, strain PAC10, stronger effect = lower value)?
Answer: 0.982

Question: And the normalized growth (locus YGR229C, strain SMI1, stronger effect = lower value)?
Answer: 0.994

Question: And the normalized growth [2]?
Answer: 0.745

Question: What about the normalized growth (locus YHR087W, strain rtc3, stronger effect = lower value) of the same compound?
Answer: 1.04

Question: What about the normalized growth (locus YJL187C, strain SWE1, stronger effect = lower value) of the same compound?
Answer: 1.01

Question: And the normalized growth (locus YJR043C, strain POL32, stronger effect = lower value)?
Answer: 1

Question: And the normalized growth (locus YJR075W, strain HOC1, stronger effect = lower value)?
Answer: 0.979

Question: What about the normalized growth (locus YKL190W, strain CNB1, stronger effect = lower value) of the same compound?
Answer: 0.994

Question: And the normalized growth (locus YLR039C, strain RIC1, stronger effect = lower value)?
Answer: 0.973

Question: And the normalized growth (locus YLR058C, strain SHM2 (second series), stronger effect = lower value)?
Answer: 1.02

Question: And the normalized growth (locus YLR085C, strain ARP6, stronger effect = lower value)?
Answer: 0.839

Question: And the normalized growth (locus YLR262C, strain YPT6, stronger effect = lower value)?
Answer: 1.05

Question: And the normalized growth (locus YML094W, strain GIM5, stronger effect = lower value)?
Answer: 1.01

Question: What about the normalized growth (locus YMR219W, strain ESC1, stronger effect = lower value) of the same compound?
Answer: 1

Question: And the normalized growth (locus YMR263W, strain SAP30, stronger effect = lower value)?
Answer: 1.01

Question: And the normalized growth (locus YNL153C, strain GIM3, stronger effect = lower value)?
Answer: 0.987

Question: What about the normalized growth (locus YNL298W, strain CLA4 (second series), stronger effect = lower value) of the same compound?
Answer: 0.971

Question: What about the normalized growth (locus YNL322C, strain KRE1, stronger effect = lower value) of the same compound?
Answer: 0.992

Question: And the normalized growth (locus YNR030W, strain Alg12, stronger effect = lower value)?
Answer: 1.01

Question: And the normalized growth (locus YOL006C, strain TOP1, stronger effect = lower value)?
Answer: 0.938

Question: And the normalized growth (locus YPL055C, strain LGE1, stronger effect = lower value)?
Answer: 1

Question: And the normalized growth (locus YPL241C, strain CIN2, stronger effect = lower value)?
Answer: 0.983

Question: What about the normalized growth (locus YPR135W, strain CTF4, stronger effect = lower value) of the same compound?
Answer: 0.754

Question: Which results are given for `O=C(CO/N=C\c1ccc(Cl)cc1Cl)NNC(=S)Nc1cc(Cl)ccc1Cl`?
Answer: normalized growth (locus YAR019C, strain CDC15, stronger effect = lower value): 1; normalized growth (locus YBL105C, strain PKC1, stronger effect = lower value): 0.992; normalized growth (locus YBR135W, strain CKS1, stronger effect = lower value): 1; normalized growth (locus YBR136W, strain MEC1, stronger effect = lower value): 1.01; normalized growth (locus YBR160W, strain CDC28, stronger effect = lower value): 1; normalized growth (locus YDL017W, strain CDC7, stronger effect = lower value): 1; normalized growth (locus YDL028C, strain MPS1, stronger effect = lower value): 1; normalized growth [1]: 0.978; normalized growth (locus YDL108W, strain KIN28, stronger effect = lower value): 1.01; normalized growth (locus YDL132W, strain cdc53, stronger effect = lower value): 1; normalized growth (locus YDL214C, strain PRR2, stronger effect = lower value): 0.999; normalized growth (locus YDR052C, strain DBF4, stronger effect = lower value): 1; normalized growth (locus YDR054C, strain cdc34, stronger effect = lower value): 0.994; normalized growth (locus YDR226W, strain ADK1, stronger effect = lower value): 0.994; normalized growth (locus YDR477W, strain SNF1, stronger effect = lower value): 0.983; normalized growth (locus YER123W, strain YCK3, stronger effect = lower value): 0.996; normalized growth (locus YER133W, strain GLC7, stronger effect = lower value): 0.983; normalized growth (locus YFL009W, strain cdc4, stronger effect = lower value): 0.996; normalized growth (locus YFL029C, strain CAK1, stronger effect = lower value): 1.01; normalized growth (locus YFR003C, strain YPI1, stronger effect = lower value): 0.997; normalized growth (locus YFR019W, strain FAB1, stronger effect = lower value): 1; normalized growth (locus YFR028C, strain CDC14, stronger effect = lower value): 0.994; normalized growth (locus YGR040W, strain KSS1, stronger effect = lower value): 0.984; normalized growth (locus YGR052W, strain FMP48, stronger effect = lower value): 1.02; normalized growth (locus YGR092W, strain DBF2, stronger effect = lower value): 0.961; normalized growth [2]: 1.01; normalized growth (locus YHR079C, strain IRE1, stronger effect = lower value): 0.966; normalized growth (locus YHR082C, strain KSP1, stronger effect = lower value): 1.14; normalized growth (locus YHR205W, strain SCH9, stronger effect = lower value): 0.98; normalized growth (locus YIL147C, strain SLN1, stronger effect = lower value): 1; normalized growth (locus YJL095W, strain BCK1, stronger effect = lower value): 0.928; normalized growth (locus YJL128C, strain PBS2, stronger effect = lower value): 0.992; normalized growth (locus YJL157C, strain FAR1, stronger effect = lower value): 0.989; normalized growth (locus YJR016C, strain ILV3, stronger effect = lower value): 1; normalized growth (locus YJR066W, strain TOR1 (second series), stronger effect = lower value): 0.948; normalized growth (locus YJR066W, strain TOR1, stronger effect = lower value): 1.15; normalized growth (locus YKL048C, strain ELM1, stronger effect = lower value): 1; normalized growth (locus YKL067W, strain YNK1, stronger effect = lower value): 1.03; normalized growth (locus YKL101W, strain HSL1, stronger effect = lower value): 1; normalized growth (locus YKL193C, strain SDS22, stronger effect = lower value): 1; normalized growth (locus YKL203C, strain TOR2, stronger effect = lower value): 1.06; normalized growth (locus YLR113W, strain HOG1, stronger effect = lower value): 1.01; normalized growth (locus YLR133W, strain CKI1, stronger effect = lower value): 1.02; normalized growth (locus YLR403W, strain SFP1, stronger effect = lower value): 0.97; normalized growth (locus YML070W, strain DAK1, stronger effect = lower value): 0.995; normalized growth (locus YMR001C, strain CDC5, stronger effect = lower value): 1; normalized growth (locus YMR205C, strain PFK2 (second series), stronger effect = lower value): 1.01; normalized growth (locus YMR277W, strain FCP1, stronger effect = lower value): 1; normalized growth (locus YNL006W, strain LST8, stronger effect = lower value): 0.99; normalized growth (locus YNL020C, strain ARK1, stronger effect = lower value): 1.01; normalized growth (locus YNL161W, strain CBK1, stronger effect = lower value): 0.996; normalized growth (locus YNL183C, strain NPR1, stronger effect = lower value): 1.09; normalized growth (locus YNL207W, strain RIO2, stronger effect = lower value): 1.01; normalized growth (locus YNL222W, strain SSU72, stronger effect = lower value): 0.993; normalized growth (locus YNL307C, strain MCK1 (second series), stronger effect = lower value): 0.999; normalized growth (locus YOL078W, strain AVO1, stronger effect = lower value): 1; normalized growth (locus YOL136C, strain PFK27, stronger effect = lower value): 1.01; normalized growth (locus YOR061W, strain CKA2, stronger effect = lower value): 1.02; normalized growth (locus YOR119C, strain RIO1, stronger effect = lower value): 1.05; normalized growth (locus YOR231W, strain MKK1, stronger effect = lower value): 1.05; normalized growth (locus YOR329C, strain SCD5, stronger effect = lower value): 1.01; normalized growth (locus YPL031C, strain PHO85, stronger effect = lower value): 0.995; normalized growth (locus YPL153C, strain RAD53, stronger effect = lower value): 0.99; normalized growth (locus YPL204W, strain HRR25, stronger effect = lower value): 0.991; normalized growth (locus YPL209C, strain IPL1, stronger effect = lower value): 1; normalized growth (locus YPL256C, strain CLN2, stronger effect = lower value): 1.02; normalized growth (locus YPR025C, strain CCL1, stronger effect = lower value): 0.997; normalized growth (locus YPR106W, strain ISR1, stronger effect = lower value): 0.992; normalized growth (locus YPR111W, strain DBF20, stronger effect = lower value): 0.997; normalized growth (strain NNK1, stronger effect = lower value): 0.997; normalized growth (strain TSCII, stronger effect = lower value): 0.997
